Measured values from the supplement of paper PMC9262897, “Low-cost anti-mycobacterial drug discovery using engineered E. coli” (Nature Communications, 2022).
Structures can show the parent of a compound that is named as a salt. ± gives the standard deviation of the averaged measurements.

Legend:
Assay in all cases: growth (OD600 after 10 h); higher = more growth (less inhibition)
[1] = system: E. coli TESEC Alr+ wild-type control; conditions: compound 0.1 mM; raw OD600 reference: median of DMSO wells 0.241, cell-free background 0.041
Procedure: (§1)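 TESEC Mtb Alr E. coli, or the Alr+ wild-type control, in 384-well plates with Prestwick library compounds at 0.1 mM and 1% DMSO, across arabinose induction levels of 1E3 to 1E7 nM. Growth is read as OD600 after 10 h at 37 °C in triplicate biological replicates.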

[2] = system: E. coli TESEC Mtb Alr; conditions: compound 0.1 mM
Procedure: as §1

[3] = system: E. coli TESEC Mtb Asd; conditions: compound 0.1 mM
Procedure: (§2)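 TESEC E. coli strains in which the native enzyme is deleted and replaced by arabinose-inducible Mtb Asd, DapB, CysH or TrpD, each grown in its selective medium. Strains were screened against the Prestwick library at 0.1 mM and 1% DMSO in 384-well format at low and high arabinose induction. Growth is read as OD600 after 10 h in triplicate.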

[4] = system: E. coli TESEC Mtb DapB; conditions: compound 0.1 mM
Procedure: as §2

[5] = system: E. coli TESEC Alr+ wild-type control; conditions: compound 0.1 mM; raw OD600 reference: median of DMSO wells 0.49, cell-free background 0.052
Procedure: (§3)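 TESEC Mtb Alr E. coli (ΔaraC ΔtolC ΔentC Δalr ΔdadX, arabinose-inducible Mtb Alr) or the Alr+ wild-type control strain, grown in defined M9-fructose medium without D-alanine in 96-well plates with Prestwick library compounds at 0.1 mM and 1% DMSO. Low Alr induction is 0.1 µM arabinose and high induction is 10 mM arabinose.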

[6] = system: E. coli TESEC Mtb Alr; conditions: compound 0.1 mM; remark: listed apart in the source
Procedure: as §3

[7] = arabinose 1000 nM, raw OD600 reference: median of DMSO wells 0.294, cell-free background 0.041
[8] = arabinose 10000 nM, raw OD600 reference: median of DMSO wells 0.264, cell-free background 0.041
[9] = arabinose 100000 nM, raw OD600 reference: median of DMSO wells 0.201, cell-free background 0.041
[10] = arabinose 1000000 nM, raw OD600 reference: median of DMSO wells 0.193, cell-free background 0.041
[11] = arabinose 10000000 nM, raw OD600 reference: median of DMSO wells 0.146, cell-free background 0.041
[12] = arabinose induction (level): High, raw OD600 reference: median of DMSO wells 0.331, cell-free background 0.041
[13] = arabinose induction (level): Low, raw OD600 reference: median of DMSO wells 0.417, cell-free background 0.041
[14] = arabinose induction (level): High, raw OD600 reference: median of DMSO wells […], cell-free background 0.041
[15] = arabinose induction (level): Low, raw OD600 reference: median of DMSO wells 0.227, cell-free background 0.041
[16] = arabinose 100 nM, raw OD600 reference: median of DMSO wells 0.413, cell-free background 0.052
[17] = arabinose 10000000 nM, raw OD600 reference: median of DMSO wells […], cell-free background 0.052

SMILES	growth [1]	growth [2, 7]	growth [2, 8]	growth [2, 9]	growth [2, 10]	growth [2, 11]	growth [3, 12]	growth [3, 13]	growth [4, 14]	growth [4, 15]	growth [5]	growth [6, 16]	growth [6, 17]
CN1CCN(CCCN2c3ccccc3Sc3ccc(S(=O)(=O)N(C)C)cc32)CC1 [Thioproperazine dimesylate]	0.181 ± 0.0045	0.165 ± 0.0059	0.196 ± 0.0078	0.195 ± 0.0039	0.106 ± 0.0049	0.173 ± 0.0023	0.171 ± 0.017	0.246 ± 0.049	0.2 ± 0.024	0.249 ± 0.0047	0.409 ± 0.041	0.404 ± 0.0053	0.232 ± 0.0024
CN[C@@H]1[C@H](O[C@H]2[C@H](O[C@H]3[C@H](O)[C@@H](O)[C@H](NC(=N)N)[C@@H](O)[C@@H]3NC(=N)N)O[C@@H](C)[C@]2(O)CO)O[C@@H](CO)[C@H](O)[C@H]1O [Dihydrostreptomycin sulfate]	0.041 ± 0.0011	0.0419 ± 0.0011	0.03877 ± 0.00012	0.0454 ± 0.0053	0.0395 ± 0.0004	0.0485 ± 0.0005	0.0488 ± 0.00072	0.0499 ± 0.0017	0.0489 ± 0.00049	0.0483 ± 0.00061	0.0605 ± 0.0073	0.0553 ± 0.0036	0.0534 ± 0.00091
CN1CCCC(n2nc(Cc3ccc(Cl)cc3)c3ccccc3c2=O)CC1 (centres undefined) [Azelastine HCl]	0.16 ± 0.0036	0.19 ± 0.011	0.172 ± 0.0055	0.193 ± 0.0073	0.105 ± 0.0015	0.1635 ± 0.00076	0.157 ± 0.025	0.241 ± 0.056	0.169 ± 0.0087	0.191 ± 0.011		0.409 ± 0.0069	0.312 ± 0.019
CC(=O)N1CCN(c2ccc(OCC3COC(Cn4ccnc4)(c4ccc(Cl)cc4Cl)O3)cc2)CC1 (centres undefined) [Ketoconazole]	0.05323 ± 0.00038	0.0525 ± 0.0042	0.04237 ± 0.00035	0.0541 ± 0.0007	0.04317 ± 0.0004	0.05383 ± 5.8e-05	0.0601 ± 0.0054	0.0507 ± 0.0015	0.0759 ± 0.0062	0.0712 ± 0.0069		0.32 ± 0.041	0.0608 ± 0.0022
C[n+]1ccccc1/C=N/O [Pralidoxime chloride]	0.253 ± 0.0089	0.318 ± 0.018	0.256 ± 0.013	0.202 ± 0.015	0.177 ± 0.0021	0.156 ± 0.007	0.476 ± 0.013	0.455 ± 0.046	0.223 ± 0.011	0.284 ± 0.0069	0.605 ± 0.018	0.407 ± 0.018	0.323 ± 0.015
CC(C)(O/N=C(\C(=O)N[C@@H]1C(=O)N2C(C(=O)[O-])=C(C[n+]3ccccc3)CS[C@H]12)c1csc(N)n1)C(=O)O [Ceftazidime pentahydrate]	0.0434 ± 0.00087	0.0435 ± 0.0041	0.0396 ± 0.0004	0.0423 ± 0.0036	0.0575 ± 0.00086	0.0674 ± 0.0023	0.113 ± 0.0029	0.0679 ± 0.011	0.167 ± 0.072	0.0547 ± 0.0049		0.0467 ± 0.002	0.0727 ± 0.0092
CCCCC(=O)O[C@H]1CC[C@H]2[C@@H]3CCc4cc(O)ccc4[C@H]3CC[C@]12C [Estradiol Valerate]	0.252 ± 0.004	0.307 ± 0.0067	0.285 ± 0.0065	0.215 ± 0.016	0.221 ± 0.021	0.13 ± 0.0034	0.404 ± 0.031	0.396 ± 0.048	0.193 ± 0.0052	0.207 ± 0.0061	0.48 ± 0.071	0.436 ± 0.018	0.38 ± 0.0047
CN(C)CC/C=C1/c2ccccc2COc2ccc(CC(=O)O)cc21 [Olopatadine hydrochloride]	0.2304 ± 0.0017	0.281 ± 0.0096	0.276 ± 0.0029	0.179 ± 0.014	0.231 ± 0.013	0.126 ± 0.0042	0.256 ± 0.056	0.328 ± 0.089	0.198 ± 0.011	0.233 ± 0.015		0.425 ± 0.0062	0.361 ± 0.013
Cc1cccc(C)c1NC(=O)C(C)N (centres undefined) [Tocainide hydrochloride]	0.26 ± 0.0084	0.318 ± 0.0085	0.269 ± 0.0071	0.187 ± 0.014	0.1844 ± 0.0016	0.145 ± 0.0027	0.209 ± 0.016	0.433 ± 0.031	0.232 ± 0.038	0.244 ± 0.06		0.4 ± 0.015	0.307 ± 0.023
CC(C)(C(=O)c1cccnc1)c1cccnc1 [Metyrapone]	0.246 ± 0.0034	0.311 ± 0.017	0.273 ± 0.0073	0.198 ± 0.0061	0.2 ± 0.017	0.1411 ± 0.00086	0.317 ± 0.017	0.428 ± 0.0064	0.179 ± 0.015	0.188 ± 0.01		0.409 ± 0.013	0.3383 ± 0.0029
CCC1(C)CC(=O)NC1=O (centres undefined) [Ethosuximide]	0.2481 ± 0.002	0.287 ± 0.014	0.267 ± 0.0062	0.219 ± 0.016	0.1876 ± 0.0001	0.141 ± 0.003	0.38 ± 0.03	0.417 ± 0.026	0.1866 ± 0.0016	0.245 ± 0.052		0.4152 ± 0.0041	0.368 ± 0.019
COC(=O)[C@@H]1[C@H]2C[C@H]3c4[nH]c5ccccc5c4CCN3C[C@@H]2CC[C@@H]1O [Yohimbine hydrochloride]	0.217 ± 0.0081	0.28 ± 0.007	0.265 ± 0.0075	0.176 ± 0.011	0.142 ± 0.0078	0.142 ± 0.0022	0.163 ± 0.031	0.318 ± 0.074	0.166 ± 0.01	0.19 ± 0.012		0.409 ± 0.011	0.343 ± 0.031
CN1C(=O)OC(C)(C)C1=O [Trimethadione]	0.242 ± 0.0071	0.283 ± 0.0076	0.269 ± 0.012	0.202 ± 0.014	0.185 ± 0.0082	0.1382 ± 0.00081	0.297 ± 0.098	0.409 ± 0.037	0.193 ± 0.0086	0.229 ± 0.042		0.423 ± 0.011	0.344 ± 0.02
OC(CCN1CCCCC1)(c1ccccc1)C1CC2C=CC1C2 (centres undefined) [Biperiden hydrochloride]	0.23 ± 0.031	0.284 ± 0.0095	0.275 ± 0.0046	0.226 ± 0.03	0.155 ± 0.0033	0.154 ± 0.0039	0.194 ± 0.045	0.38 ± 0.094	0.159 ± 0.012	0.174 ± 0.016		0.415 ± 0.011	0.359 ± 0.035
Cc1nc2ccccn2c(=O)c1CCN1CCC(C(=O)c2ccc(F)cc2)CC1 [Pirenperone]	0.208 ± 0.0042	0.272 ± 0.0064	0.268 ± 0.013	0.208 ± 0.043	0.178 ± 0.0069	0.147 ± 0.007	0.352 ± 0.045	0.395 ± 0.089	0.223 ± 0.0088	0.23 ± 0.037		0.408 ± 0.011	0.312 ± 0.023
